58 compounds from PubChem BioAssay AID1851 (National Center for Advancing Translational Sciences (NCATS), 2009) can be followed below.

The structures appear in SMILES notation. Values joined by “and” are separate entries in the source; they are usually repeats but may differ in a detail not shown here. Equal values may be shown once. Out of some 16,000 compounds screened, about 4,000 (25%) were called active. Not shown: some 26% with an inconclusive outcome. The call rests on the fitted dose curve; in most records, active means well fitted curve in the direction sought with a large enough effect; inconclusive means small, poorly fitted or top-dose-only effect, or effect the other way; inactive means no such curve, though single readings can be large or run the other way. A selection follows. Some compounds were tested as several samples or in several runs, with calls that do not always agree.
On the % scale 0 is the no-effect control and ±100 the full control effect.

In this assay the target is Cytochrome P450 2C9 (Homo sapiens) (UniProt P11712). The assay can be described thus: Cytochrome panel assay with activity outcomes. The following applies: recombinant CYP, pro-luciferin dealkylation, luminescence, p450-cyp2c9; series mostly up to 57.1 µM.
Chain of Cytochrome P450 2C9 (Homo sapiens) (P11712 whole entry, looked up): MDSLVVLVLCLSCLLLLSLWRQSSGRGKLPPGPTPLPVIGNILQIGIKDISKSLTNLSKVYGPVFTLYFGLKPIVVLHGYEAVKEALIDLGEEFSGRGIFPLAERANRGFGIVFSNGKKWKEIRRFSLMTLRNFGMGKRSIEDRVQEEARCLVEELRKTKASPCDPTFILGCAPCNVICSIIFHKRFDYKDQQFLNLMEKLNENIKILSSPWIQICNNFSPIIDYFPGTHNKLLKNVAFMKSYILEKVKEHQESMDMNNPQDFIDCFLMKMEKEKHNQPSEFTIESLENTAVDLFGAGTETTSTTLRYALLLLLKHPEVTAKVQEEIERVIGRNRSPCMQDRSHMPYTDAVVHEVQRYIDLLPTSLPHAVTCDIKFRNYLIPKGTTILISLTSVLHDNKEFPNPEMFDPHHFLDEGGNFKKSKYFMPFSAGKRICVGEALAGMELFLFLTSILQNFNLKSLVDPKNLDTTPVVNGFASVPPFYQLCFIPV
Regarding `COc1ccc(C(=O)OC2C[C@H]3CC[C@@H](C2)N3C)cc1OC` (stereo partly drawn), the activity, negative = inhibition entry is “inactive”.

In the case of `Cc1ccccc1-n1c(O)c(C=Nc2ccc(N(C)C)cc2)c(=O)[nH]c1=O`, the activity, negative = inhibition result was “inactive”.

`C[N+](C)(C)CCCCCC[N+](C)(C)C`: the activity, negative = inhibition entry was “inactive”.

For the compound `Oc1ccc2c3c1O[C@H]1c4c(c5ccccc5n4Cc4ccccc4)C[C@]4(O)[C@H](C2)N(CC2CC2)CC[C@@]314`, the activity, negative = inhibition entry is “inactive”.

On to `CC(O)(CS(=O)(=O)c1cccc(C(F)(F)F)c1)C(=O)Nc1ccc(C(F)(F)F)cc1` (stereo not drawn), for which the AC50 is 11.2 µM (active).

On to `CCC(COC(=O)NC)NC(=O)Oc1ccccc1` (stereo not drawn), for which the activity, negative = inhibition entry is “inactive”.

On to `O=c1cc(-c2ccc(O)c(O)c2)oc2cc(O)cc(O)c12`, for which the activity, negative = inhibition was -26.3% [at 25.6 µM] (inactive).

Take `CC(C)CN1CCC2(CC1)CCN(S(C)(=O)=O)CC2`: the activity, negative = inhibition result was “inactive”.

Regarding `COC(=O)C[C@](O)(CCCC(C)(C)O)C(=O)O[C@@H]1C(OC)=C[C@]23CCCN2CCc2cc4c(cc2[C@H]13)OCO4`, the activity, negative = inhibition entry was “inactive”.

On to `N[C@@]1(C(=O)O)CC[C@H](C(=O)O)C1`, for which the activity, negative = inhibition entry is “inactive”.

`COC(=O)N1CCC2(CCN(CC(C)C)CC2)CC1`: the activity, negative = inhibition result was “inactive”.

As for `NC(=NCc1ccc(Cl)cc1)SCCCc1cnc[nH]1`, the AC50 was 12.6 µM (active).

For `CC(C)N(CC[C@@](C(N)=O)(c1ccccc1)c1ccccn1)C(C)C`, the activity, negative = inhibition entry is “inactive”.

As to `C[C@@H](N)Cn1ccc2cc(F)c(Cl)cc21`, the AC50 was 3.98 µM (active).

In the case of `O=C1CC[C@]2(O)[C@H]3Cc4ccc(O)c5c4[C@@]2(CCN3CC2CC2)[C@@H]1O5`, the activity, negative = inhibition was 24.4% [at 25.6 µM] (inactive).

Turning to `CCCCN1C(=O)/C(=C\c2ccco2)C(=O)N(CCc2ccccc2)C1=O`, the AC50 is 7.94 µM (active).

`O=C(Nc1ccccc1)N1CCC2(CC1)CCN(C(=O)Oc1ccccc1)CC2`: the activity, negative = inhibition result is “inactive”.

Take `O=C(CN1CCCCC1)Nc1ccc(Br)cc1C(=O)c1ccccc1Cl`: the AC50 was 8.91 µM (active).

On to `C=CCN1C[C@@H](C)N([C@H](c2ccc(C(=O)N(CC)CC)cc2)c2cccc(OC)c2)C[C@H]1C`, for which the activity, negative = inhibition result was “inactive”.

Take `NC[C@H](O)c1cc(O)c(O)cc1F`: the activity, negative = inhibition result was “inactive”.

Regarding `C=C1[C@@H]2CC[C@H]3[C@@]4(C)C[C@@H](O[C@@H]5O[C@H](CO)[C@H](OS(=O)(=O)O)[C@@H](OS(=O)(=O)O)[C@@H]5OC(=O)CC(C)C)C[C@@H](C(=O)O)[C@H]4CC[C@@]3(C2)[C@H]1O`, the activity, negative = inhibition result is “inactive”.

Take `CCC(CC)C(=O)NC1CCSC1=O` (stereo not drawn): the activity, negative = inhibition entry was “inactive”.

Turning to `C[C@]12CC[C@@H]3C(=CCc4cc(O)ccc43)[C@@H]1CCC2=O`, the activity, negative = inhibition entry was “inactive”.

With `C[C@@H](Cc1ccc(OCC(=O)O)cc1)NC[C@H](O)c1cccc(Cl)c1`, the AC50 entry was “inactive and 6.31 µM (active)”.

Turning to `O=C(Cn1ncc2ccsc2c1=O)N1CCC2(CC1)OCCO2`, the activity, negative = inhibition result was “inactive”.

For the compound `O=C1C=CC(=O)c2c1ccc1c2ccc2ccccc21`, the AC50 is 1.26 µM (active).

For the compound `CCCC[N+]1(C)[C@@H]2CC(OC(=O)[C@@H](CO)c3ccccc3)C[C@H]1[C@H]1O[C@H]12` (stereo partly drawn), the activity, negative = inhibition entry is “inactive”.

In the case of `C[C@H](Br)CN(C[C@H](C)Br)c1ccc2c(c1)Cc1ccccc1-2`, the AC50 was 3.16 µM (active).

Take `C=C1CC[C@H](O)C/C1=C/C=C1\CCC[C@]2(C)[C@H]1CC[C@H]2[C@@H](C)CCCC(C)C`: the activity, negative = inhibition entry was “inactive”.

On to `CC(=O)OCC1=C(C(=O)O)N2C(=O)[C@@H](N)[C@@H]2SC1`, for which the activity, negative = inhibition is 13% [at 25.6 µM] (inactive).

For `CN(C)CCC(=O)[C@@]1(O)CC[C@H]2[C@H]3CC=C4C[C@@H](O)CC[C@]4(C)[C@H]3CC[C@]21C`, the AC50 is 2.51 µM (active).

In the case of `Cc1cc(C)c(C#N)c(SCC(=O)c2ccc(Cl)cc2Cl)n1`, the AC50 is 5.01 µM (active).

For `C[C@@H](Cc1ccccc1)NCCC(c1ccccc1)c1ccccc1`, the activity, negative = inhibition entry is “inactive”.

With `C[C@@]12CC[C@H]3[C@H](CC=C4C[C@@H](O)CC[C@@]43C)[C@@H]1CC[C@@H]2N(CCO)CCO`, the activity, negative = inhibition was 7.98% [at 11.4 µM] (inactive).

Turning to `O=C(Oc1ccccc1)N1CCC2(CCCN(Cc3nccs3)C2)CC1`, the activity, negative = inhibition entry is “inactive”.

`NCCc1c[nH]c2ccc(C(N)=O)cc12`: the activity, negative = inhibition entry is “inactive”.

In the case of `COc1ccc(C(=O)c2c(C)n(CCN3CCOCC3)c3cc(I)ccc23)cc1`, the activity, negative = inhibition result is “inactive”.

`C[C@@H]1[C@@H](C)N1C[C@H](O)Cn1ccnc1[N+](=O)[O-]` (stereo partly drawn): the activity, negative = inhibition was 21.8% [at 11.4 µM] (inactive).

With `COc1cc2c(cc1O)C[C@H]1c3c(cc(O)c(OC)c3-2)CCN1C`, the activity, negative = inhibition is -0.572% [at 25.6 µM] (inactive).

In the case of `CO[C@H]1[C@H](O)[C@H](O[C@@H]2[C@H](Oc3cccc4c(O)c5c(=O)oc6ccc(C)c7c(=O)oc(c34)c5c67)O[C@@H](C)[C@H](O)[C@H]2O)O[C@@H](C)[C@@H]1O`, the activity, negative = inhibition was -7.14% [at 11.4 µM] (inactive).

`C[C@]12CCC3c4ccc(OCC(=O)O)cc4CCC3C1CCC2=O` (stereo partly drawn): the activity, negative = inhibition is -4.6% [at 11.4 µM] (inactive).

On to `c1ccc(C[C@@H](c2ccccc2)N2CCCCC2)cc1`, for which the activity, negative = inhibition entry is “inactive”.

Take `Cc1c(OCC(F)(F)F)ccnc1CS(=O)c1nc2ccccc2[nH]1` (stereo not drawn): the activity, negative = inhibition entry was “inactive”.

On to `C[C@]1(O)CC[C@H]2[C@@H]3[C@@H](O)CC4=CC(=O)CC[C@@]4(C)[C@H]3CC[C@]21C`, for which the activity, negative = inhibition is 14% [at 11.4 µM] (inactive).

In the case of `Cc1nc2ccccc2cc1C[N+]12CN3CN(CN(C3)C1)C2`, the activity, negative = inhibition was 18.3% [at 11.4 µM] (inactive).

Consider `COc1cc2c(cc1O)[C@H]1Cc3ccc(OC)c(O)c3CN1CC2`, for which the activity, negative = inhibition result is “inactive”.

Regarding `c1ccc(N2CCCC3(CCNCC3)C2)cc1`, the activity, negative = inhibition entry is “inactive”.

`Cn1c(O)c(C(c2ccccn2)c2c(O)n(C)c(=S)[nH]c2=O)c(=O)[nH]c1=S`: the activity, negative = inhibition result is “inactive”.

For the compound `COc1cc(CCN)ccc1O`, the activity, negative = inhibition result was “inactive”.

In the case of `NC(N)=NC(=O)c1nc(Cl)c(N)nc1N`, the activity, negative = inhibition entry is “inactive”.

For `CC[N@+]1(C)CCC[C@@H](OC(=O)C(O)(c2ccccc2)c2ccccc2)C1`, the activity, negative = inhibition entry was “inactive”.

Regarding `CC[C@H](Oc1ccc(Cl)cc1)C(=O)OC1C[C@H]2CC[C@@H](C1)N2C` (stereo partly drawn), the AC50 is 0.1 µM (active).

Regarding `C[C@@]12CC[C@H](O)C[C@@H]1CC[C@H]1[C@H]2CC[C@@]2(C)[C@@H](C3=CC(=O)OC3)CC[C@]12O`, the activity, negative = inhibition was 6.88% [at 25.6 µM] (inactive).

For `CN1C(=O)C(=Cc2ccccc2Oc2ccc(Cl)c(F)c2)C(=O)N(C)C1=O`, the AC50 was 6.31 µM (active).

For `C[C@H]1CC[C@@]2(NC1)O[C@@H]1C[C@H]3[C@@H]4CC[C@@H]5C[C@@H](O)CC[C@@]5(C)[C@@H]4CC[C@]3(C)[C@@H]1[C@@H]2C`, the activity, negative = inhibition entry was “inactive”.

Take `Cc1cc(C(C)(C)C)cc(C)c1CC1=NCCN1`: the activity, negative = inhibition entry is “inactive”.

As for `COC[C@H]1OC(=O)c2coc3c2[C@@]1(C)C1=C(C3=O)[C@H]2CCC(=O)[C@@]2(C)C[C@H]1OC(C)=O`, the activity, negative = inhibition result was “inactive”.

Take `CN(C)C=C1C(=O)N(C2CCCCC2)C(=O)N(C2CCCCC2)C1=O`: the AC50 is 2.24 µM (active).
